Legend:
Test in all cases: DAPPL (digital affinity profiling via proximity ligation, sequencing); 10 mM Tris-HCl pH 7.5, 50 mM NaCl, 1 mM DTT, 4% glycerol, room temperature, 30 min; GST-TFs on glutathione beads, 16-mer random dsDNA library, 0.1% formaldehyde crosslink after washing; high values mean tight binding
[1] = target: T1, FEV (Homo sapiens, UniProt Q99581 1-238); conditions: protein: recombinant; tags: N-terminal GST; dsDNA, one strand shown
T1 sequence: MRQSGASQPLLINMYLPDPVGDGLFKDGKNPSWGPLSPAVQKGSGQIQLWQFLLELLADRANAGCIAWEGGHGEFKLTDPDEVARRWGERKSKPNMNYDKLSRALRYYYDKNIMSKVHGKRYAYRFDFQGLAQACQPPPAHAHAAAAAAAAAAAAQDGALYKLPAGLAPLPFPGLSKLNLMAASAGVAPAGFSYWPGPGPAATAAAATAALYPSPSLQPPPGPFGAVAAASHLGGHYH
In short: (§1)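 The binding signal reported is, for every hexamer, its read frequency for a factor over its read frequency for the tag-only sample. Reads came from pools of yeast-expressed, GST-fused human transcription factors on glutathione beads, barcoded with DNA and mixed with that sample, which were incubated with 200 nmole of a random double-stranded 16-mer DNA library in Tris/NaCl/DTT/glycerol buffer at room temperature for 30 min. After washing, the pools were crosslinked with 0.1% formaldehyde, proximity-ligated with BsaI/T4 ligase for 1 h at 37 °C, PCR-amplified and sequenced on an Illumina NextSeq500.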

[2] = target: ETV5 (Homo sapiens, UniProt P41161 1-510); conditions: protein: recombinant; tags: N-terminal GST; dsDNA, one strand shown
In short: as §1

[3] = target: HSF1 (Homo sapiens, UniProt Q00613 1-529); conditions: protein: recombinant; tags: N-terminal GST; chain copies: 3; dsDNA, one strand shown
In short: as §1

[4] = target: T2, SPIC (Homo sapiens, UniProt Q8N5J4 1-248); conditions: protein: recombinant; tags: N-terminal GST; dsDNA, one strand shown
T2 sequence: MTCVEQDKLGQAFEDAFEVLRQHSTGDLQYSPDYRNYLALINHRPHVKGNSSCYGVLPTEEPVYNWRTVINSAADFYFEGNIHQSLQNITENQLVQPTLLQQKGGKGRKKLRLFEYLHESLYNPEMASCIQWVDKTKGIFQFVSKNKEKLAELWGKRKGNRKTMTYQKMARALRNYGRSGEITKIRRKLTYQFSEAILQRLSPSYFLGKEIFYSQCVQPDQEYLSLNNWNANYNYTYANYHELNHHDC
In short: as §1

[5] = target: ELF4 (Homo sapiens, UniProt Q99607 1-663); conditions: protein: recombinant; tags: N-terminal GST; dsDNA, one strand shown
In short: as §1

[6] = target: T3, ELK4 (Homo sapiens, UniProt P28324-2 1-405); conditions: protein: recombinant; tags: N-terminal GST; dsDNA, one strand shown
T3 sequence: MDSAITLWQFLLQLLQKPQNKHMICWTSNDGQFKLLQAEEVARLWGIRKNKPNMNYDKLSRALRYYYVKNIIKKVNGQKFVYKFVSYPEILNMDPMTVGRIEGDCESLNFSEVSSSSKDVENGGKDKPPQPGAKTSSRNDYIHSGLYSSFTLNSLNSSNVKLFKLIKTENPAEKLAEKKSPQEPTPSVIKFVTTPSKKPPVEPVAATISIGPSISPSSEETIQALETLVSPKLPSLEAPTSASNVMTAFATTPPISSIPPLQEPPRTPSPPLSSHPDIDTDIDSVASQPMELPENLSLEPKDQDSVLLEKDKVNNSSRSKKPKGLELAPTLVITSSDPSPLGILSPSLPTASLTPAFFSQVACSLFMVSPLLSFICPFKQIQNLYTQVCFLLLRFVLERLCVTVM
In short: as §1

[7] = target: T4, ETV2 (Homo sapiens, UniProt O00321 1-342); conditions: protein: recombinant; tags: N-terminal GST; dsDNA, one strand shown
T4 sequence: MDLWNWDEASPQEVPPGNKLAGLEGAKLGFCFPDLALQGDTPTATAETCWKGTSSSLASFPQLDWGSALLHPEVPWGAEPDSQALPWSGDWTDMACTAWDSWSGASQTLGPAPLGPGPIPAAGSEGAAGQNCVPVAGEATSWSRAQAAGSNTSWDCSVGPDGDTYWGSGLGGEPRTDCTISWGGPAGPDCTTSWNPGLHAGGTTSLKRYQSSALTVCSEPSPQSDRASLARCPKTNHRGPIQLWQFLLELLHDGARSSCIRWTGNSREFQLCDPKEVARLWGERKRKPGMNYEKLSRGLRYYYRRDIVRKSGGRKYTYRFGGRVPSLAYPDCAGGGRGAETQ
In short: as §1

[8] = target: T5, ELF3 (Homo sapiens, UniProt P78545 1-371); conditions: protein: recombinant; tags: N-terminal GST; dsDNA, one strand shown
T5 sequence: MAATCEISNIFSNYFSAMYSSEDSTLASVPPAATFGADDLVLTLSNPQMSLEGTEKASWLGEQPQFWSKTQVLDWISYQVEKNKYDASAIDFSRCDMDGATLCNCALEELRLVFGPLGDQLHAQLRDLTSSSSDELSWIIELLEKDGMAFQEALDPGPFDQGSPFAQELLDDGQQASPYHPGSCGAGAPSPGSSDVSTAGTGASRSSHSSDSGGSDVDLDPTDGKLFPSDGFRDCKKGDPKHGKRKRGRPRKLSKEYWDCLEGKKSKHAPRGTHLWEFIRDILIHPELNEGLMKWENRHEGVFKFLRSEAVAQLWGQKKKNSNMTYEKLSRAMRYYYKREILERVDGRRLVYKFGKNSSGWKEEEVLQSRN
In short: as §1

[9] = target: ETV1 (Homo sapiens, UniProt P50549 1-477); conditions: protein: recombinant; tags: N-terminal GST; dsDNA, one strand shown
In short: as §1

[10] = target: T6, ERF (Homo sapiens, UniProt P50548 1-548); conditions: protein: recombinant; tags: N-terminal GST; dsDNA, one strand shown
T6 sequence: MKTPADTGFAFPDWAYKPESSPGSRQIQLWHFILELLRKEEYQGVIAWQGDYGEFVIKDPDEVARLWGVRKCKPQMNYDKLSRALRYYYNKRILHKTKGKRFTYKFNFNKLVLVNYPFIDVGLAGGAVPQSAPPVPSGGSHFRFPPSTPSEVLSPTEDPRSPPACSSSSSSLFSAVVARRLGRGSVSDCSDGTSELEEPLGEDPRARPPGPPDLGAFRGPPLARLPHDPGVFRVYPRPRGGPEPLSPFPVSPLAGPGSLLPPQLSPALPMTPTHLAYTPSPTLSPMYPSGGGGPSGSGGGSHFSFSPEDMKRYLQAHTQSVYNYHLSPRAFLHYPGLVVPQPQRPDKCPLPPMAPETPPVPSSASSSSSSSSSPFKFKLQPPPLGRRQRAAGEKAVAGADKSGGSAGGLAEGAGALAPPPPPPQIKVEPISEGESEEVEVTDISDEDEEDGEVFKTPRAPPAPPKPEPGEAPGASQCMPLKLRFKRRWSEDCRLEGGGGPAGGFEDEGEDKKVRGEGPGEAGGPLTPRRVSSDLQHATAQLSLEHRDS
In short: as §1

[11] = target: T7, ETV3L (Homo sapiens, UniProt Q6ZN32 1-361); conditions: protein: recombinant; tags: N-terminal GST; dsDNA, one strand shown
T7 sequence: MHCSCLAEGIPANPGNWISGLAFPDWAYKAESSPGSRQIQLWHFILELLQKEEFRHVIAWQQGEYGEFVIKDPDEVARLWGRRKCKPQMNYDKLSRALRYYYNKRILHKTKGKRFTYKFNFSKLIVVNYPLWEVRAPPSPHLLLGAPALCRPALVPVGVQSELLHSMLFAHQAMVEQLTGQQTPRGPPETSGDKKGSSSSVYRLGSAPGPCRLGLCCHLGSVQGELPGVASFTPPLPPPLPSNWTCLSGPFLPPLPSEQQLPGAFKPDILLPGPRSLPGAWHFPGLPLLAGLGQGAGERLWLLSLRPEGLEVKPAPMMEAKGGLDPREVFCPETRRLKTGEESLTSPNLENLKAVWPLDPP
In short: as §1

[12] = target: T8, ETS2 (Homo sapiens, UniProt P15036 1-469); conditions: protein: recombinant; tags: N-terminal GST; dsDNA, one strand shown
T8 sequence: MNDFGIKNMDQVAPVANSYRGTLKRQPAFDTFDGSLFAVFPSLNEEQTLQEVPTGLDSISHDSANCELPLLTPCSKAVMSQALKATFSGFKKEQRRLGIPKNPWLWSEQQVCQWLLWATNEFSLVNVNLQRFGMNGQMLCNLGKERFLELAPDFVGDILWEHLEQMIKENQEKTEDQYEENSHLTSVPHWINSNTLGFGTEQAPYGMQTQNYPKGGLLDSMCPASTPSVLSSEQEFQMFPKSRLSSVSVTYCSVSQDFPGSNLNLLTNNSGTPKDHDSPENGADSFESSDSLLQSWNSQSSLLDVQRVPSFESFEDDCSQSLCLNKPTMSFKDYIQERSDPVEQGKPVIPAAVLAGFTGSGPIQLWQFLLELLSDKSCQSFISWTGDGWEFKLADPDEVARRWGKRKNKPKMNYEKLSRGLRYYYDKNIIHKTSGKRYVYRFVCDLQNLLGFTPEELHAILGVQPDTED
In short: as §1

[13] = target: T9, SPDEF (Homo sapiens, UniProt O95238 1-335); conditions: protein: recombinant; tags: N-terminal GST; dsDNA, one strand shown
T9 sequence: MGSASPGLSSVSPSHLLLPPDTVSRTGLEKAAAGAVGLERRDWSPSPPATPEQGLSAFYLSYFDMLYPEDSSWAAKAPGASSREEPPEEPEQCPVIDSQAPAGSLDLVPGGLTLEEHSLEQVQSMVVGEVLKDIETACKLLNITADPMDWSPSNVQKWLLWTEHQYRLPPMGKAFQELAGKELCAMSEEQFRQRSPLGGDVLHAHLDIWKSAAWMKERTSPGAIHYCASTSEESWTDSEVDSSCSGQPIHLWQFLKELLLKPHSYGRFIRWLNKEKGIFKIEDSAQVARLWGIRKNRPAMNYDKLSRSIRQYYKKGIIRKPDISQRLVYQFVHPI
In short: as §1

[14] = target: T10, ETV7 (Homo sapiens, UniProt Q9Y603 1-341); conditions: protein: recombinant; tags: N-terminal GST; dsDNA, one strand shown
T10 sequence: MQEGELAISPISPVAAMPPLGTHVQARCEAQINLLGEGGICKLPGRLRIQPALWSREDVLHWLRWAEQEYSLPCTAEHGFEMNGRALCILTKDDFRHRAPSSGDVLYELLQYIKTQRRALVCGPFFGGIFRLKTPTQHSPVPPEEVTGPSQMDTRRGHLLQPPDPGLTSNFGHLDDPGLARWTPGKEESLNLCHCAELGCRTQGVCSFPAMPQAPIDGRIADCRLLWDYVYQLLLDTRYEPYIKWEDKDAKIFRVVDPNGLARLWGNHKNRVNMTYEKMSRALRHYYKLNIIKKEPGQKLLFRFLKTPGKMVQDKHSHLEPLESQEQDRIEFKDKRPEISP
In short: as §1

[15] = target: T11, ELF5 (Homo sapiens, UniProt Q9UKW6-2 1-255); conditions: protein: recombinant; tags: N-terminal GST; dsDNA, one strand shown
T11 sequence: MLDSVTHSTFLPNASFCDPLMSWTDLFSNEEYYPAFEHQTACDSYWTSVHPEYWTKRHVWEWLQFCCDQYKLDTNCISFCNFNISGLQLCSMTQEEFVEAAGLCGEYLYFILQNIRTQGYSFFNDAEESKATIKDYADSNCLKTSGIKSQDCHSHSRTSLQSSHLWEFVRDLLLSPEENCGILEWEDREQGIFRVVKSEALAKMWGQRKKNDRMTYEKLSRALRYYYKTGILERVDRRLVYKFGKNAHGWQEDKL
In short: as §1

[16] = target: T12, ETV3 (Homo sapiens, UniProt P41162-2 1-143); conditions: protein: recombinant; tags: N-terminal GST; dsDNA, one strand shown
T12 sequence: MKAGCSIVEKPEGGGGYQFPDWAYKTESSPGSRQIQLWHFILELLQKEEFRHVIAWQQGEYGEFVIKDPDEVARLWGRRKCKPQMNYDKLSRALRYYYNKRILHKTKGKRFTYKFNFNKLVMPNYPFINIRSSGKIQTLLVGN
In short: as §1

[17] = target: ETV6 (Homo sapiens, UniProt P41212 1-452); conditions: protein: recombinant; tags: N-terminal GST; dsDNA, one strand shown
In short: as §1

Chain of ELF4 (Q99607 whole entry): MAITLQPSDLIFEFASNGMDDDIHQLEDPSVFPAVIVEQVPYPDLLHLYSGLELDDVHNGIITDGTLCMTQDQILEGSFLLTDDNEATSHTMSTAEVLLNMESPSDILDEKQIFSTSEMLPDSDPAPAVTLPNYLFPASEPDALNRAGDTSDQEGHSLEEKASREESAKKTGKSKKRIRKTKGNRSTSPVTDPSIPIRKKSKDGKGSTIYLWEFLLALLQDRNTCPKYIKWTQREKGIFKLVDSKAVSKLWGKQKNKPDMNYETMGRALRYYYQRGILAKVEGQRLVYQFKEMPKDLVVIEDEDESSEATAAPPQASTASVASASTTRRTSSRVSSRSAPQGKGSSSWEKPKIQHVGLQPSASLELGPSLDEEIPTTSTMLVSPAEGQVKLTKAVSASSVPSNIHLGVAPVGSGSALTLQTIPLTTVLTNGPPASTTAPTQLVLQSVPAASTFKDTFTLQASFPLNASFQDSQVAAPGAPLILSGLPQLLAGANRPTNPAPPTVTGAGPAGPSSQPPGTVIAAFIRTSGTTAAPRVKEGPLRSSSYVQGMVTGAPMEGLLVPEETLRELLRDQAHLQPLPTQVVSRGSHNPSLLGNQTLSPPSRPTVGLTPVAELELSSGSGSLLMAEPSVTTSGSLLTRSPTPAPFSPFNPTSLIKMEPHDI
Chain of ETV1 (P50549 whole entry): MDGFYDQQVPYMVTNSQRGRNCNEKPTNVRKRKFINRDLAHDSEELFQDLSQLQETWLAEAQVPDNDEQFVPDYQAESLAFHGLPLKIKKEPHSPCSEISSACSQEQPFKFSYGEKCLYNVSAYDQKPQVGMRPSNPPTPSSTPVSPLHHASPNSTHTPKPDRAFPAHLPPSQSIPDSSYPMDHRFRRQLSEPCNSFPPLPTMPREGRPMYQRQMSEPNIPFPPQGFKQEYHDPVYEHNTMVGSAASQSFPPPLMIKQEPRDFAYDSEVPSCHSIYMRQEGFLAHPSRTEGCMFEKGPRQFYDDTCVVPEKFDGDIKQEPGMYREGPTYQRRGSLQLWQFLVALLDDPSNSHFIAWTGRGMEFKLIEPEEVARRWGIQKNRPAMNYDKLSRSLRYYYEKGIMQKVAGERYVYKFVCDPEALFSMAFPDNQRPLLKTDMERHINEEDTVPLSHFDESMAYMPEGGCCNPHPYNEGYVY
Chain of HSF1 (Q00613 whole entry): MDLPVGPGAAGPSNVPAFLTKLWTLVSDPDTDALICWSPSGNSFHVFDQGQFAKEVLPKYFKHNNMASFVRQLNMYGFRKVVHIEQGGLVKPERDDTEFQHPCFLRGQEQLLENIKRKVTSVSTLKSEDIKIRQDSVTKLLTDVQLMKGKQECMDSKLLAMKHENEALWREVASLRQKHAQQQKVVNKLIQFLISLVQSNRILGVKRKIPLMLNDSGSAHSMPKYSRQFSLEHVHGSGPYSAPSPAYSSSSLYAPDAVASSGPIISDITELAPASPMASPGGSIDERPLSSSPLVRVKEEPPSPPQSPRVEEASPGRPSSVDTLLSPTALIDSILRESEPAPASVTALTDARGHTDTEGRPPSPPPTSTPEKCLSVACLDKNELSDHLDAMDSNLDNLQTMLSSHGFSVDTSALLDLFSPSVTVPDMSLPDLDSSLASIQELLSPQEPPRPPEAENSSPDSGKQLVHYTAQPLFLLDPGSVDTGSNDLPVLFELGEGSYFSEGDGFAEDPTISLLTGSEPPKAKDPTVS
Chain of ETV5 (P41161 whole entry): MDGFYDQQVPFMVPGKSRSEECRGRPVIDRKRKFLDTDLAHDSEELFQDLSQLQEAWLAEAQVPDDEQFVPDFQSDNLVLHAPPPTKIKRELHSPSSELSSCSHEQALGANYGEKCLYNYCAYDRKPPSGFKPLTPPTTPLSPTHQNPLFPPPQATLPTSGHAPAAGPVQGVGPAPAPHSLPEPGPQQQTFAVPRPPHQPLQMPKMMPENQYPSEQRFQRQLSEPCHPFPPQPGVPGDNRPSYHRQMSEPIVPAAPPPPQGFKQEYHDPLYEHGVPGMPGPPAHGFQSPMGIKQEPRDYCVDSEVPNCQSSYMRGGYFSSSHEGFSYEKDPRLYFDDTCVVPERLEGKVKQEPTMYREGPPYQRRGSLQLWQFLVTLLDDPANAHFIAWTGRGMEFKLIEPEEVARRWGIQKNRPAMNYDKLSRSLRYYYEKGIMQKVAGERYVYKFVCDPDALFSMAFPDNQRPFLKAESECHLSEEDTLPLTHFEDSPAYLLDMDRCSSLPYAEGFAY
Chain of ETV6 (P41212 whole entry): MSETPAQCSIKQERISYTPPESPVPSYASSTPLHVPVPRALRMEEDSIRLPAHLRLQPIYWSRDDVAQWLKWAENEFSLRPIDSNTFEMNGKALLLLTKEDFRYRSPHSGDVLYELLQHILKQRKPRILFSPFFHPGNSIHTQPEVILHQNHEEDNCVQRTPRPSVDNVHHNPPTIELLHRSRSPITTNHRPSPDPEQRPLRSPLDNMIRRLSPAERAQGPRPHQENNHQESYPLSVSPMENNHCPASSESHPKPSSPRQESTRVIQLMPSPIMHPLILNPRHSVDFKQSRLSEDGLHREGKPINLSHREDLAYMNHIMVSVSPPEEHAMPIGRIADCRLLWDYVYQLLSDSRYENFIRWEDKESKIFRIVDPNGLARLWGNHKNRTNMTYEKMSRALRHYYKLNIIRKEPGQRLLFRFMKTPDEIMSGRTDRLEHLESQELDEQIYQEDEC

Row | Sequence | binding signal [1] | binding signal [2] | binding signal [3] | binding signal [4] | binding signal [5] | binding signal [6] | binding signal [7] | binding signal [8] | binding signal [9] | binding signal [10] | binding signal [11] | binding signal [12] | binding signal [13] | binding signal [14] | binding signal [15] | binding signal [16] | binding signal [17]
1 | ACATAC | 1.13 fold enrichment (6-mer frequency, TF over GST control) | 1.17 fold enrichment (6-mer frequency, TF over GST control) | 1.07 fold enrichment (6-mer frequency, TF over GST control) | 1.11 fold enrichment (6-mer frequency, TF over GST control) | 1.21 fold enrichment (6-mer frequency, TF over GST control) | 1.01 fold enrichment (6-mer frequency, TF over GST control) | 1.32 fold enrichment (6-mer frequency, TF over GST control) | 1.25 fold enrichment (6-mer frequency, TF over GST control) | 1.15 fold enrichment (6-mer frequency, TF over GST control) | 1.23 fold enrichment (6-mer frequency, TF over GST control) | 1.15 fold enrichment (6-mer frequency, TF over GST control) | 1.21 fold enrichment (6-mer frequency, TF over GST control) | 1.2 fold enrichment (6-mer frequency, TF over GST control) | 1.12 fold enrichment (6-mer frequency, TF over GST control) | 1.14 fold enrichment (6-mer frequency, TF over GST control) | 1.18 fold enrichment (6-mer frequency, TF over GST control) | 1.17 fold enrichment (6-mer frequency, TF over GST control)
2 | CGCGTC | 1.2 fold enrichment (6-mer frequency, TF over GST control) | 1.06 fold enrichment (6-mer frequency, TF over GST control) | 1.02 fold enrichment (6-mer frequency, TF over GST control) | 1.39 fold enrichment (6-mer frequency, TF over GST control) | 1.19 fold enrichment (6-mer frequency, TF over GST control) | 1.48 fold enrichment (6-mer frequency, TF over GST control) | 1.35 fold enrichment (6-mer frequency, TF over GST control) | 1.44 fold enrichment (6-mer frequency, TF over GST control) | 1.22 fold enrichment (6-mer frequency, TF over GST control) | 1.37 fold enrichment (6-mer frequency, TF over GST control) | 1.26 fold enrichment (6-mer frequency, TF over GST control) | 1.24 fold enrichment (6-mer frequency, TF over GST control) | 1.31 fold enrichment (6-mer frequency, TF over GST control) | 1.25 fold enrichment (6-mer frequency, TF over GST control) | 1.34 fold enrichment (6-mer frequency, TF over GST control) | 1.23 fold enrichment (6-mer frequency, TF over GST control) | 1.29 fold enrichment (6-mer frequency, TF over GST control)

From publication PMC7862700, “An all-to-all approach to the identification of sequence-specific readers for epigenetic DNA modifications on cytosine”
